According to PubChem BioAssay:
Calls of active or inactive are those of the source. Unless noted, the rule behind the calls is not given here.

Experiments:
[1] = anti-His antibody binders, primary screen, artefact control for SMM control protein annotation, biochemical, small-molecule microarray, 635 nm fluorescence (AID 1128); conditions: anti-His Alexa647 antibody binding, higher = more signal;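 note: score merges feature fluorescence with signal-to-noise for each printed compound spot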
[2] = test system: Human papillomavirus type 1a E7 protein (residues 1-88); assay: HPV1a E7 small-molecule binders, primary screen, biochemical, small-molecule microarray, residues 1-88, 635 nm (AID 1129); conditions: small-molecule microarray binding, fluorescence 635 nm; higher = more signal
[3] = target: Focal adhesion kinase 1 (Homo sapiens) (UniProt Q05397); assay: small-molecule microarray binders of FAK, primary screen, biochemical, 635/667 nm fluorescence, BSA, DTT (AID 1130); conditions: PTK2 binding, 635 nm fluorescence, higher = more signal;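 note: composite of spot emission at 667 nm and signal to noise over triplicate slides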
[4] = test system: Fibrinogen (Alexa647-labelled); assay: fibrinogen binders on compound microarrays, profiling panel, artefact control for SMM control-protein annotation, biochemical, small-molecule microarray, 635/667 nm fluorescence (AID 1131); conditions: fibrinogen-A647 binding fluorescence, higher = more signal;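 note: z-score merges 667 nm fluorescence with per-spot signal-to-noise over triplicate slides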
[5] = target: Follistatin (Homo sapiens) (UniProt P19883); assay: follistatin binders on small-molecule microarrays, primary screen, biochemical, small-molecule microarray, 635/667 nm fluorescence (AID 1132); conditions: FST binding, 635 nm fluorescence, higher = more signal
[6] = target: Fibroblast growth factor 2 (Homo sapiens) (UniProt P09038); assay: FGF2 binders on small-molecule microarrays, primary screen, biochemical, small-molecule microarray, 635/667 nm fluorescence (AID 1133); conditions: small-molecule microarray binding, FGF2, fluorescence 635/667; higher = more signal
[7] = mitochondrial membrane potential change in A549 cells, profiling panel, cell-based, JC-1 fluorescence, basal, 24 h, 100 nL (AID 1138); conditions: higher = more signal;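 note: A549 lung adenocarcinoma cells under basal conditions with no added stimulus; test concentration not given here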
[8] = test system: Lefty1; assay: Lefty1 binders on small-molecule microarrays, primary screen, biochemical, small-molecule microarray, 635/667 nm fluorescence (AID 1139); conditions: small-molecule microarray binding, fluorescence 635/667; higher = more signal
[9] = test system: wheat germ agglutinin (Triticum aestivum), Alexa647-labelled; assay: wheat germ agglutinin binders on compound microarrays, profiling panel, artefact control for SMM control-protein annotation, biochemical, small-molecule microarray, 635/667 nm fluorescence (AID 1140); conditions: WGA-A647 binding, 635 nm fluorescence, higher = more signal;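 note: score merges 667 nm feature emission with signal to noise over triplicate slides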
[10] = target: Luciferin 4-monooxygenase (Photinus pyralis) (UniProt P08659); assay: firefly luciferase enzyme inhibitors, primary screen, biochemical, luminescence, purified enzyme, 2006 set (AID 1141); conditions: SteadyGlo luminescence, 30 min, higher = more signal, called active from +8 up or from −8 down;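 note: cell-free assay with purified firefly luciferase at 100 ng per well in PBS; test concentration not given here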
[11] = test system: Wnt5a (protein binding on small-molecule microarray); assay: Wnt5a binders on small-molecule microarray, primary screen, biophysical, 635/667 nm fluorescence (AID 1142); conditions: 635 nm fluorescence, higher = more signal;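 note: fluorescence read at 667 nm with signal to noise per printed feature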
[12] = cell viability in Huh7 cells, primary screen, cytotoxicity control for HCV replication inhibitor project, CellTiter-Glo luminescence, basal, 48 h (AID 1143); conditions: Huh7 HCV replicon, higher = more signal, called active from +8 up or from −8 down;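 note: Huh7 hepatoma cells carrying a hepatitis C replication reporter with no stimulus; test concentration not given here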
[13] = P. aeruginosa biofilm formation inhibitors, primary screen, PAO1 strain, BacTiter-Glo luminescence, LB-PBS (AID 1144); conditions: 12 h, higher = more signal
[14] = CREB reporter modulators without forskolin, primary screen, cell-based, PC12, CRE-LacZ reporter, unstimulated (AID 1145); conditions: no forskolin, luminescence, 4.5 h, higher = more signal, called active from +8 up or from −8 down
[15] = CREB reporter modulators under forskolin, primary screen, cell-based, PC12, CRE-LacZ reporter, forskolin-stimulated (AID 1146); conditions: luminescence, 4.5 h, higher = more signal, called active from +8 up or from −8 down;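 note: PC12 cells with 6xCRE LacZ reporter stimulated by forskolin 10 µM; beta-galactosidase reporter signal reflecting CREB driven transcription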
[16] = target: Streptavidin (Streptomyces avidinii) (UniProt P22629); assay: streptavidin binders on small-molecule microarray, primary screen, artefact control for SMM compound annotation, biophysical, 635/667 nm fluorescence (AID 1147); conditions: streptavidin binding, higher = more signal;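 note: signal reflects streptavidin binding to arrayed compounds as a control protein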
[17] = small-molecule binders of probe aInhba, primary screen, biochemical, small-molecule microarray, 635/667 nm fluorescence (AID 1148); conditions: higher = more signal;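 note: score merges 667nm spot fluorescence with signal-to-noise for antibody binding to printed compounds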
[18] = target: Torsin-1A (Homo sapiens) (UniProt O14656); assay: torsin A binders from cell lysate, primary screen, small-molecule microarray, wild-type, 635/667 nm (AID 1149); conditions: COS7 hTOR1A-WT lysate, 635 nm fluorescence, higher = more signal
[19] = target: Torsin-1A (Homo sapiens) (UniProt O14656); assay: small-molecule binders of mutant TOR1A in lysate, primary screen, cell lysate, small-molecule microarray, COS7 lysate, 635/667 nm fluorescence (AID 1150); conditions: COS7 hTOR1A mutant lysate, 635 nm fluorescence, higher = more signal;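 note: score pools 667 nm emission and signal to noise measuring lysate protein binding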
[20] = test system: Sonic hedgehog protein (Shh); assay: small-molecule binders of Shh protein, primary screen, biochemical, small-molecule microarray, 635/667 nm fluorescence (AID 1151); conditions: small-molecule microarray binding, 635 nm fluorescence; higher = more signal;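 note: Shh protein binding to compounds spotted on small-molecule microarray slides; score combines spot fluorescence intensity with signal-to-noise across triplicate slides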

Luciferin 4-monooxygenase (Photinus pyralis), sequence (P08659 whole entry, looked up): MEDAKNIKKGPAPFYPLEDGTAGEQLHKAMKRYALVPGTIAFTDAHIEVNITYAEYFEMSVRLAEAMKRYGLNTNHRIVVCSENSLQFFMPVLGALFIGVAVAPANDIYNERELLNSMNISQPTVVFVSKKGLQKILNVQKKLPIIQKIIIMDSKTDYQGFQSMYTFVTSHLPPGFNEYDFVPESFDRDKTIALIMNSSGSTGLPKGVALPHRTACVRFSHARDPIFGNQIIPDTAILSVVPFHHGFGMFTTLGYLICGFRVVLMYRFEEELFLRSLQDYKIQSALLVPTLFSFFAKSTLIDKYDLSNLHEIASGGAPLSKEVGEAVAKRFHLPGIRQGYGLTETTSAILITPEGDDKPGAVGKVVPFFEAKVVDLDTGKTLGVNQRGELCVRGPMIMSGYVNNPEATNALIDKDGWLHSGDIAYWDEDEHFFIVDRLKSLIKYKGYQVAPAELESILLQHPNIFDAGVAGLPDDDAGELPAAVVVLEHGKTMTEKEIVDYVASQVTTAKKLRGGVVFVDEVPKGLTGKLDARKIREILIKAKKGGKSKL
Follistatin (Homo sapiens), sequence (P19883 whole entry, looked up): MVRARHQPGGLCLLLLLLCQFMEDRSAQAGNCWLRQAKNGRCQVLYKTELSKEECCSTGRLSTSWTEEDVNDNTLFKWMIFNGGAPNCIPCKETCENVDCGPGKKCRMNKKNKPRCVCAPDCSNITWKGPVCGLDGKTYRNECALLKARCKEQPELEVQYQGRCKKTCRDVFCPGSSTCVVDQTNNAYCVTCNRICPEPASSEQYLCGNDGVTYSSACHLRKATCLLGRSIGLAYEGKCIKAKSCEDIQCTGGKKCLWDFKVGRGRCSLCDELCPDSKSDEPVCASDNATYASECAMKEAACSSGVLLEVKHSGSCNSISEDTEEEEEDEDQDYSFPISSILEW
Focal adhesion kinase 1 (Homo sapiens), sequence (Q05397 whole entry, looked up): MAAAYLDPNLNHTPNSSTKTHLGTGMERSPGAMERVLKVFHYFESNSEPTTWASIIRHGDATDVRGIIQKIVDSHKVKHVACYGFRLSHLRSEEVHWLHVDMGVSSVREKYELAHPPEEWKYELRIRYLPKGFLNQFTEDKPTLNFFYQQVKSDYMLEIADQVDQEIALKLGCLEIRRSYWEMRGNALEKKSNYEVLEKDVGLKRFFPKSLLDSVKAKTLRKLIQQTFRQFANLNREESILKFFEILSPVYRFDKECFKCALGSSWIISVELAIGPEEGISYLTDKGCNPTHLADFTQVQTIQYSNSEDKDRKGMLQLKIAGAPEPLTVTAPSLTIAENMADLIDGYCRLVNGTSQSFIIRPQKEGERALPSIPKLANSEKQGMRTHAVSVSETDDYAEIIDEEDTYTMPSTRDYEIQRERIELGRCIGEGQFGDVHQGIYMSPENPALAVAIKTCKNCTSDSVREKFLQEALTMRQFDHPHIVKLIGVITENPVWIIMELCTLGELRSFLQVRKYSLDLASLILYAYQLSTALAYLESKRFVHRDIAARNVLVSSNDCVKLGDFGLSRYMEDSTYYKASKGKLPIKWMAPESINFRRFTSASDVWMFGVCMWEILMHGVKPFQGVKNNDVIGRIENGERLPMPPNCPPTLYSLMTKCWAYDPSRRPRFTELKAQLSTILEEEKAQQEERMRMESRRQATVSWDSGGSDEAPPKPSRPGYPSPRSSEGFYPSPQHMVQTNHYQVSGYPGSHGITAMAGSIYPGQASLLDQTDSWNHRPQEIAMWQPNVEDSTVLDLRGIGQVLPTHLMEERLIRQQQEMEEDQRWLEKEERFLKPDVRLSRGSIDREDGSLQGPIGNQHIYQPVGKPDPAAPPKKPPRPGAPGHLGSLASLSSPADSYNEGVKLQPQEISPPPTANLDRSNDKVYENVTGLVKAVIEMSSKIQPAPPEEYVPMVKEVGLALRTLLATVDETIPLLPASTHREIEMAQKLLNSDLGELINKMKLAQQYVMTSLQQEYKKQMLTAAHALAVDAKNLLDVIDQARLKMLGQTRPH
Torsin-1A (Homo sapiens), sequence (O14656 whole entry, looked up): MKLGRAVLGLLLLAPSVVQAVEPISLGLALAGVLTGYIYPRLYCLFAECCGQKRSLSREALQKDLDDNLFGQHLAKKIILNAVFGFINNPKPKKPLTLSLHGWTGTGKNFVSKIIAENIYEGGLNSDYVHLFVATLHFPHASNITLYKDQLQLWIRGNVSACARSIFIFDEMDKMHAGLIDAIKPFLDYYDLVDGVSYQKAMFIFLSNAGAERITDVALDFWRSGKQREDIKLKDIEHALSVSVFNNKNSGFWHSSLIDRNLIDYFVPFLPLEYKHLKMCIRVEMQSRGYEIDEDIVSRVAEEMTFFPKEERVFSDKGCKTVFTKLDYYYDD
Streptavidin (Streptomyces avidinii), sequence (P22629 whole entry, looked up): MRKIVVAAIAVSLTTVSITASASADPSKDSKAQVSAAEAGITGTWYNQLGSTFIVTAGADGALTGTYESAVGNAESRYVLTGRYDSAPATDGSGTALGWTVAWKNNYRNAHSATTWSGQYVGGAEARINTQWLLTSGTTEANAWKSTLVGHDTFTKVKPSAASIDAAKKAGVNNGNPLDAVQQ
Fibroblast growth factor 2 (Homo sapiens), sequence (P09038 whole entry, looked up): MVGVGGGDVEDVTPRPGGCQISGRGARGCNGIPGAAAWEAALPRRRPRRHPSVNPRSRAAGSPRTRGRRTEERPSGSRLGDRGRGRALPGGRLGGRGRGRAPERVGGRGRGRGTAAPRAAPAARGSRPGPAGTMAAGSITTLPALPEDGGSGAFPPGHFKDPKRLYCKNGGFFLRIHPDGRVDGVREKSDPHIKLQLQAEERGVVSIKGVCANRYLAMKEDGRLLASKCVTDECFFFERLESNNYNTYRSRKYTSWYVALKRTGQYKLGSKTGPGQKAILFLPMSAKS

Row | SMILES | composite z-score [1] | composite z-score [2] | composite z-score [3] | composite z-score [4] | composite z-score [5] | composite z-score [6] | z-score [7] | composite z-score [8] | composite z-score [9] | z-score [10] | composite z-score [11] | z-score [12] | z-score [13] | z-score [14] | z-score [15] | composite z-score [16] | composite z-score [17] | composite z-score [18] | composite z-score [19] | composite z-score [20]
1 | CN(C)CCCC[C@@H]1NC(=O)[C@@H]2C[C@H](C(=O)NCc3ccc(F)cc3)[C@H](c3cccc(OCCO)c3)N2C1=O | 0.654 | 0.68 | 0.0978 | 0.909 | 1.41 | 1.96 | 0.591 | 1.11 | -0.0486 | -0.579 (inactive) | 0.584 | -0.267 (inactive) | -0.824 (inactive) | 0.423 (inactive) | -1.18 (inactive) | -0.0899 | 0.374 | 1.27 | 1.12 | 2.06
2 | CCOC(=O)N1C(c2ccc(OCCCO)cc2)=NC(C(=O)OC)N1C(=O)OCC (stereo not given) | 0.369 | 1.2 | 0.454 | 0.864 | 1.31 | 0.955 | -0.541 | 1.07 | 0.669 | -1.45 (inactive) | 0.506 | -2.41 (inactive) | -1.33 (inactive) | 0.139 (inactive) | 0.666 (inactive) | 0.829 | 0.0614 | 0.497 | 0.36 | 1.13
3 | CCCC[C@H]1OB(O)C[C@H]2C1=C(C)Cn1c(=O)n(-c3ccccc3)c(=O)n12 | 0.247 | 0.299 | -0.144 | -0.0265 | 0.415 | 0.321 | -0.281 | 0.493 | 0.0939 | 0.169 (inactive) | 0.0677 | 0.007 (inactive) | -0.444 (inactive) | 0.222 (inactive) | -0.251 (inactive) | -0.124 | 0.0301 | 0.363 | -0.0931 | 0.759
4 | CC(C)[C@H]1COC(=O)N1C(=O)[C@H]1[C@@H](c2ccccc2)N(c2ccccc2)O[C@@H]1C | -0.0372 | 0.706 | 0.201 | 0.635 | 0.562 | 0.57 | 0.78 | 0.593 | 0.127 | 0.132 (inactive) | 0.138 | -0.917 (inactive) | -1.33 (inactive) | 0.493 (inactive) | -0.688 (inactive) | 0.465 | -0.0989 | 0.167 | 0.624 | 0.506
5 | O=C1OCCC/C=C\[C@H]2OC34C=CCN(CCN5CCOCC5)C(=O)[C@H]3N(CCO)C(=O)[C@@H]4C12 (stereo not given in full) | 2.47 | -1.64 | -0.3 | -0.786 | -0.981 | -0.322 | -1.08 | -1.57 | -0.365 | 0.634 (inactive) | -0.425 | 0.364 (inactive) | 0.145 (inactive) | -0.342 (inactive) | 0.0806 (inactive) | -0.671 | -0.203 | -0.176 | -0.506 | -0.703
6 | [N-]=[N+]=NCc1ccccc1[C@H]1OC(c2ccc(OCCCO)cc2)=N[C@@]1(Cc1ccccc1)C(=O)O | 1.97 | 0.762 | 0.551 | 0.472 | 1.31 | 1.42 | -0.0378 | 0.195 | 0.611 | -0.0016 (inactive) | 0.631 | -1.01 (inactive) | 0.564 (inactive) | -1.19 (inactive) | -0.609 (inactive) | 1.37 | -0.0477 | 0.112 | 0.381 | -0.22
7 | CCOC(=O)C[C@H]1[C@H](OC(=O)c2cc3ccccc3oc2=O)[C@@H](NC(=O)c2ccc3ccccc3c2)c2cc(OCCCO)ccc2N1C(=O)c1ccccc1 | 0.138 | 1.2 | 0.482 | 0.414 | 1.08 | 0.512 | -0.59 | 1.09 | 0.357 | 0.151 (inactive) | 0.406 | -3.04 (inactive) | 1.4 (inactive) | 9.27 (active) | 0.368 (inactive) | 0.976 | -0.0405 | 1.14 | 1.11 | 1.54
8 | Cc1ccc(S[C@]2(C(=O)NCCCN(C)C)CC(=O)N(C(C)C)[C@@H]2c2ccc(CO)cc2I)cc1 | -0.537 | -0.393 | 0.225 | -0.952 | 0.296 | -1.01 | 1.97 | 0.0228 | -0.19 | 0.216 (inactive) | -0.331 | -2.21 (inactive) | -0.985 (inactive) | -0.114 (inactive) | 0.561 (inactive) | -0.199 | -0.0986 | -1.59 | -0.729 | 0.0632
9 | O=C1C2C=CC(C(O)C3CC=CCC3)N(n3cnnc3)C2C(=O)N1Cc1ccccc1 (stereo not given) | 0.794 | -0.288 | 0.559 | 0.909 | -0.439 | -1.14 | -0.704 | -1.07 | 0.451 | 0.934 (inactive) | -0.149 | 0.227 (inactive) | 0.356 (inactive) | 0.332 (inactive) | 0.705 (inactive) | 0.0704 | -0.128 | 0.187 | -0.0519 | -0.183
10 | COc1ccc([Si](C)(C)[C@H]2[C@H](CC(=O)N3CCC[C@H]3CO)O[C@@]3(C(=O)N(Cc4cccc(N5CCC5=O)c4)c4ccccc43)[C@@H]2C)cc1 | 0.744 | 1.24 | 0.474 | 0.734 | 1.36 | 1.55 | 1.4 | 1.38 | 0.532 | -0.493 (inactive) | 0.749 | -3.02 (inactive) | 0.596 (inactive) | 1.66 (inactive) | -1.2 (inactive) | 0.0783 | -0.0132 | 0.633 | 0.594 | 1.49
11 | COc1ccc(C(O)C2C=CC3C(=O)N(c4ccccc4)C(=O)C3N2Nc2ccccc2)c2ccccc12 (stereo not given) | 2.08 | 1.12 | 0.592 | -0.833 | 0.037 | -0.702 | -0.284 | -0.0743 | 0.285 | -0.597 (inactive) | 0.145 | -2.42 (inactive) | -1.12 (inactive) | 0.24 (inactive) | 1.79 (inactive) | 0.632 | 0.382 | -0.175 | 0.15 | -0.506
12 | Cc1ccc(N2C(=O)c3ccccc3[C@](C)(C(=O)NCCN3CCOCC3)[C@@H]2c2ccc(CO)cc2)nc1 | 0.267 | -1.74 | -1.16 | -1.02 | -0.419 | -0.833 | -0.807 | -1.26 | -1.32 | 0.952 (inactive) | -0.538 | -0.28 (inactive) | -0.398 (inactive) | -0.258 (inactive) | -0.37 (inactive) | -0.932 | -0.211 | -2.51 | -1.62 | 0.465
